# Reference: publication PMC7862700, “An all-to-all approach to the identification of sequence-specific readers for epigenetic DNA modifications on cytosine”
# Experiments:
# Test in all cases: DAPPL (digital affinity profiling via proximity ligation, sequencing); 10 mM Tris-HCl pH 7.5, 50 mM NaCl, 1 mM DTT, 4% glycerol, room temperature, 30 min; GST-TFs on glutathione beads, 16-mer random dsDNA library, 0.1% formaldehyde crosslink after washing; high values mean tight binding
# FLI1 = target: T1, FLI1 (Homo sapiens, UniProt Q01543 1-452); conditions: protein: recombinant; tags: N-terminal GST; dsDNA, one strand shown
# T1 sequence: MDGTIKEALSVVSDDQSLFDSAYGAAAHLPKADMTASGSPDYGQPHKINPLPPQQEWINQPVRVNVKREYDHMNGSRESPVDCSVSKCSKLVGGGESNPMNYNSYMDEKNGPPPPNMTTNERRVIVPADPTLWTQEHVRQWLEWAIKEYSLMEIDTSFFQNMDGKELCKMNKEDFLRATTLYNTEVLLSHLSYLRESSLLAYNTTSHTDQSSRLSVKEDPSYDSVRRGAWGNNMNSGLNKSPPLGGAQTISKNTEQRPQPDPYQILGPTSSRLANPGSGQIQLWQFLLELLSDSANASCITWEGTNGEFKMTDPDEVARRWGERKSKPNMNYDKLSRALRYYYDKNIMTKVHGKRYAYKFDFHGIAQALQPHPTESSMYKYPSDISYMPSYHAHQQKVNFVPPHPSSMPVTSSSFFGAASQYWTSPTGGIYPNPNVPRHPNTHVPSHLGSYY
# Summary of the method: (§1)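 Yeast served to express human transcription factors as GST fusions, which were then captured on glutathione beads and labelled with DNA barcodes. Pooled with a tag-only sample, they were incubated with 200 nmole of a 16-mer random double-stranded DNA library for 30 min at room temperature in Tris/NaCl/DTT/glycerol buffer, washed, crosslinked with 0.1% formaldehyde, ligated by proximity, amplified by PCR and sequenced. Dividing each hexamer's read frequency for a factor by its frequency for the tag-only sample gives the binding signal.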
# ELK1 = target: T2, ELK1 (Homo sapiens, UniProt P19419 1-428); conditions: protein: recombinant; tags: N-terminal GST; dsDNA, one strand shown
# T2 sequence: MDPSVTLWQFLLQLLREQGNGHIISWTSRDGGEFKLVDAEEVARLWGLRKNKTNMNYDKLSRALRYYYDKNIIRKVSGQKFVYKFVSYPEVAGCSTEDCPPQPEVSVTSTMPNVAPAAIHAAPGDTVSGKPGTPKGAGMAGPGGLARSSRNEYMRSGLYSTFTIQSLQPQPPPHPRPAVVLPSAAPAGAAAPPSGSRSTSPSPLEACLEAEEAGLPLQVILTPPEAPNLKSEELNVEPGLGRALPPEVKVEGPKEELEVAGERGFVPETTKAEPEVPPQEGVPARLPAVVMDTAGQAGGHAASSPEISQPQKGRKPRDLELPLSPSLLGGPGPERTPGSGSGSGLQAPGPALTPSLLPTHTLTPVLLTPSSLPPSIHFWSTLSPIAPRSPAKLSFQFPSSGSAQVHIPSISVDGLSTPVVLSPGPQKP
# Summary of the method: as §1
# GABPA = target: T3, GABPA (Homo sapiens, UniProt Q06546 1-454); conditions: protein: recombinant; tags: N-terminal GST; dsDNA, one strand shown
# T3 sequence: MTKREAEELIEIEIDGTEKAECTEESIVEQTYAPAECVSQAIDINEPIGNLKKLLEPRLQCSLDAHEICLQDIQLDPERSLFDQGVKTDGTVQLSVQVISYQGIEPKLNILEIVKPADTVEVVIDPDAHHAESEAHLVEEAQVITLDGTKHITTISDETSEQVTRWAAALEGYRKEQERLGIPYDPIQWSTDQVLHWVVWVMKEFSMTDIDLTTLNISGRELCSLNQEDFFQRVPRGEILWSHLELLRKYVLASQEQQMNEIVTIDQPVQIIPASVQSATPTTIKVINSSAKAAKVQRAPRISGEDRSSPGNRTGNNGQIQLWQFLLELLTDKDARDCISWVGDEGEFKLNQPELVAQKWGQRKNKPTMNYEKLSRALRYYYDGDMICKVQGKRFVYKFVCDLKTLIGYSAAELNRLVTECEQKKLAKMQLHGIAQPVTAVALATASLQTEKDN
# Summary of the method: as §1
# ERG = target: T4, ERG (Homo sapiens, UniProt P11308 1-479); conditions: protein: recombinant; tags: N-terminal GST; dsDNA, one strand shown
# T4 sequence: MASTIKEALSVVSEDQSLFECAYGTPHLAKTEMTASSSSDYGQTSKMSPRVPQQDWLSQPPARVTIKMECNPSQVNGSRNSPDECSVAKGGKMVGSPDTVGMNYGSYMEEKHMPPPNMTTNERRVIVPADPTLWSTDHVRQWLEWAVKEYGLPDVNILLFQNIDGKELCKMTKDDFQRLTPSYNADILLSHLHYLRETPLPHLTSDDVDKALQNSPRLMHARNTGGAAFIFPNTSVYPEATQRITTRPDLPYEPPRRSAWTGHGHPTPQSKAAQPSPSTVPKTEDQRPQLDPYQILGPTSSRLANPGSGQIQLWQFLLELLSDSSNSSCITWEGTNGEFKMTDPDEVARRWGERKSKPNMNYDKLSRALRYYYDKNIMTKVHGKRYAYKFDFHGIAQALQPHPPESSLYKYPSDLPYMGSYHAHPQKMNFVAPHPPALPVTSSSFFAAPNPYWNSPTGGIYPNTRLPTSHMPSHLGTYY
# Summary of the method: as §1
# ELF1 = ELF1 (Homo sapiens, UniProt P32519 1-619); conditions: protein: recombinant; tags: N-terminal GST; dsDNA, one strand shown
# Summary of the method: as §1
# EHF = target: T5, EHF (Homo sapiens, UniProt Q9NZC4 1-300); conditions: protein: recombinant; tags: N-terminal GST; dsDNA, one strand shown
# T5 sequence: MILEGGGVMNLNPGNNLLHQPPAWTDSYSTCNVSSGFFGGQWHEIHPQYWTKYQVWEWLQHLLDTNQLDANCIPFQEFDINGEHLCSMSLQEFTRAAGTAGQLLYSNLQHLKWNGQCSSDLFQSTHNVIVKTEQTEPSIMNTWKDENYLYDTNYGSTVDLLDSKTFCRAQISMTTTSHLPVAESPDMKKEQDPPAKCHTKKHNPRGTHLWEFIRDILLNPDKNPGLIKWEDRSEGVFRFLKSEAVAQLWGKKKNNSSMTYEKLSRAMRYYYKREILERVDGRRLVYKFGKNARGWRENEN
# Summary of the method: as §1
# SPI1 = SPI1 (Homo sapiens, UniProt P17947 1-270); conditions: protein: recombinant; tags: N-terminal GST; dsDNA, one strand shown
# Summary of the method: as §1
# SPIB = SPIB (Homo sapiens, UniProt Q01892 1-262); conditions: protein: recombinant; tags: N-terminal GST; dsDNA, one strand shown
# Summary of the method: as §1
# ELK3 = target: T6, ELK3 (Homo sapiens, UniProt P41970 1-407); conditions: protein: recombinant; tags: N-terminal GST; dsDNA, one strand shown
# T6 sequence: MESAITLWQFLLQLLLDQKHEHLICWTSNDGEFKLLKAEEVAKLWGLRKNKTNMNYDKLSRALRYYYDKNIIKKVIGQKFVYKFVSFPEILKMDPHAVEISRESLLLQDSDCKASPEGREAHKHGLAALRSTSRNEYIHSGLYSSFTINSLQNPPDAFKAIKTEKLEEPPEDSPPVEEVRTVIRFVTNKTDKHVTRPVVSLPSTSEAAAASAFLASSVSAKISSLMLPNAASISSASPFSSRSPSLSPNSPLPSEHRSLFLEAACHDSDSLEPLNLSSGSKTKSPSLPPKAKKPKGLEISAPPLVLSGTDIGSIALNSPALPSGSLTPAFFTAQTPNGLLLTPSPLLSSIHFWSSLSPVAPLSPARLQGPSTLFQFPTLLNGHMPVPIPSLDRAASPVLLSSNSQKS
# Summary of the method: as §1
# FEV = target: T7, FEV (Homo sapiens, UniProt Q99581 1-238); conditions: protein: recombinant; tags: N-terminal GST; dsDNA, one strand shown
# T7 sequence: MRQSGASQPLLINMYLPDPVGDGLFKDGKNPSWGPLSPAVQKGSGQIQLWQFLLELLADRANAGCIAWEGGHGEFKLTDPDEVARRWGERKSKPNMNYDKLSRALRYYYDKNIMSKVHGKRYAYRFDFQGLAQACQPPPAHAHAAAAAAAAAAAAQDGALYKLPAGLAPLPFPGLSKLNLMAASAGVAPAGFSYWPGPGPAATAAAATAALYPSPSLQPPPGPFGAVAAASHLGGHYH
# Summary of the method: as §1
# ETV5 = ETV5 (Homo sapiens, UniProt P41161 1-510); conditions: protein: recombinant; tags: N-terminal GST; dsDNA, one strand shown
# Summary of the method: as §1
# HSF1 = HSF1 (Homo sapiens, UniProt Q00613 1-529); conditions: protein: recombinant; tags: N-terminal GST; chain copies: 3; dsDNA, one strand shown
# Summary of the method: as §1
# SPIC = target: T8, SPIC (Homo sapiens, UniProt Q8N5J4 1-248); conditions: protein: recombinant; tags: N-terminal GST; dsDNA, one strand shown
# T8 sequence: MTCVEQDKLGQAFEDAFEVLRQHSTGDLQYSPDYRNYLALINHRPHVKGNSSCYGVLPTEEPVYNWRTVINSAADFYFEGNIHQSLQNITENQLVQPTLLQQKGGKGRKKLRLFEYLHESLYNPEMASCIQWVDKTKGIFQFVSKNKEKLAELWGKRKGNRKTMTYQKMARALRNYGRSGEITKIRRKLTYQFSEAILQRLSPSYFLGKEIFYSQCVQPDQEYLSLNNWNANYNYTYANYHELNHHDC
# Summary of the method: as §1
# ELF4 = ELF4 (Homo sapiens, UniProt Q99607 1-663); conditions: protein: recombinant; tags: N-terminal GST; dsDNA, one strand shown
# Summary of the method: as §1
# ELK4 = target: T9, ELK4 (Homo sapiens, UniProt P28324-2 1-405); conditions: protein: recombinant; tags: N-terminal GST; dsDNA, one strand shown
# T9 sequence: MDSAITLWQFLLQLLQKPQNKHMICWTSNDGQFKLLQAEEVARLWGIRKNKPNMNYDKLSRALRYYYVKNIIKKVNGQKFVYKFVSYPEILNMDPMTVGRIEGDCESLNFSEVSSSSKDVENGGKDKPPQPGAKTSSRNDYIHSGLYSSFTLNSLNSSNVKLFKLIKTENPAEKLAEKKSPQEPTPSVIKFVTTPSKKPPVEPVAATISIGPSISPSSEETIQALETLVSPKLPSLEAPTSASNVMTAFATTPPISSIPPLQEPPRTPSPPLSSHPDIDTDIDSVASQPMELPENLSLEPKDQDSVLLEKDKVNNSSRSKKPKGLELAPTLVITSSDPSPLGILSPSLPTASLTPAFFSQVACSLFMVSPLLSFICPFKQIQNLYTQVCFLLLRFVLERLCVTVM
# Summary of the method: as §1
# ETV2 = target: T10, ETV2 (Homo sapiens, UniProt O00321 1-342); conditions: protein: recombinant; tags: N-terminal GST; dsDNA, one strand shown
# T10 sequence: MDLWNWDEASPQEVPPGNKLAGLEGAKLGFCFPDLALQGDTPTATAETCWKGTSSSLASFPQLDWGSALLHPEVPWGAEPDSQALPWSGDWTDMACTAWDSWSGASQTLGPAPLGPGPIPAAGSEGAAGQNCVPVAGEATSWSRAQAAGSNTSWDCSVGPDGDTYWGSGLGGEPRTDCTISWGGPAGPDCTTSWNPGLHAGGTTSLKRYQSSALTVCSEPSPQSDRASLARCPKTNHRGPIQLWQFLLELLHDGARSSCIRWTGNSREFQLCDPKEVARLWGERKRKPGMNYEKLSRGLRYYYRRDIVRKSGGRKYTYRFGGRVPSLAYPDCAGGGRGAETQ
# Summary of the method: as §1
# ELF3 = target: T11, ELF3 (Homo sapiens, UniProt P78545 1-371); conditions: protein: recombinant; tags: N-terminal GST; dsDNA, one strand shown
# T11 sequence: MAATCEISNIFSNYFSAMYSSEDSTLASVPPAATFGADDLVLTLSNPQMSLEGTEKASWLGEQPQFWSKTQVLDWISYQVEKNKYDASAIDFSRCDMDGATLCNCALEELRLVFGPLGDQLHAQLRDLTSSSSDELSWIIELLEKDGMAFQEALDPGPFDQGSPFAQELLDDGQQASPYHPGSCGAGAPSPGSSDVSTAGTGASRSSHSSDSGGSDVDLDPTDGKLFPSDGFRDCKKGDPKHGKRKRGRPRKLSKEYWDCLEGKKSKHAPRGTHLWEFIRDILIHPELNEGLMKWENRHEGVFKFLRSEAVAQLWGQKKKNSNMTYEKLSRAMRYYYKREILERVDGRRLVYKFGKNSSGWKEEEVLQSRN
# Summary of the method: as §1
# CRX = CRX (Homo sapiens, UniProt O43186 1-299); conditions: protein: recombinant; tags: N-terminal GST; dsDNA, one strand shown
# Summary of the method: as §1
# ETV1 = ETV1 (Homo sapiens, UniProt P50549 1-477); conditions: protein: recombinant; tags: N-terminal GST; dsDNA, one strand shown
# Summary of the method: as §1
# Sequence of ETV1 (P50549 whole entry): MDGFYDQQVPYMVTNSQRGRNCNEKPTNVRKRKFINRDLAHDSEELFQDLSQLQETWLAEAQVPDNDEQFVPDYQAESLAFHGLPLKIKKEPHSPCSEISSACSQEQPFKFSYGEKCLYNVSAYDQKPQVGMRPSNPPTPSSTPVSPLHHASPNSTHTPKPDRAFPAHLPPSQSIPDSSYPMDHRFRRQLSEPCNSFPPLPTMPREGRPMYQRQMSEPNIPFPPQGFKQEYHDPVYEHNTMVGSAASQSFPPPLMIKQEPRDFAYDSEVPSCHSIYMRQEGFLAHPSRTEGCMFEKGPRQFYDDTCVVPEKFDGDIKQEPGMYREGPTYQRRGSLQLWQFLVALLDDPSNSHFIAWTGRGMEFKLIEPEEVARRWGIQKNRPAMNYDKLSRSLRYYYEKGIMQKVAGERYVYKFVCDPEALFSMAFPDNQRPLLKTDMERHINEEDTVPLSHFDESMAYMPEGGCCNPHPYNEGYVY
# Sequence of ELF4 (Q99607 whole entry): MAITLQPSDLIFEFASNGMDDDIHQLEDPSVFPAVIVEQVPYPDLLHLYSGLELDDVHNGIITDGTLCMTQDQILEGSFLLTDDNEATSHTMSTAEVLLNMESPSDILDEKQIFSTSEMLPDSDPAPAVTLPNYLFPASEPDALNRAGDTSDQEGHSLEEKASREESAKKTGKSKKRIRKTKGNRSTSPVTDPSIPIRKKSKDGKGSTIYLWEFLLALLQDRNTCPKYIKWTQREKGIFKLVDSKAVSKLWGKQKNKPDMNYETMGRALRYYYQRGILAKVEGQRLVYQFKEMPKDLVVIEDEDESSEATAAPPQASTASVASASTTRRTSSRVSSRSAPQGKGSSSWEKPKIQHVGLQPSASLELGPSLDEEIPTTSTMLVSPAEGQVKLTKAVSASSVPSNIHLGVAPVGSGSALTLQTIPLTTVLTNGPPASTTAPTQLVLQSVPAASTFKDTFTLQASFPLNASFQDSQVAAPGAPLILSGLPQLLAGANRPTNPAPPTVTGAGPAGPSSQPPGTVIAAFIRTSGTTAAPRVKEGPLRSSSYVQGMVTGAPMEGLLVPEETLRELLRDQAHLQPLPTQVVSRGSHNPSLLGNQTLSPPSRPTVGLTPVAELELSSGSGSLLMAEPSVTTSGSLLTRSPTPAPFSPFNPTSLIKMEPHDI
# Sequence of CRX (O43186 whole entry): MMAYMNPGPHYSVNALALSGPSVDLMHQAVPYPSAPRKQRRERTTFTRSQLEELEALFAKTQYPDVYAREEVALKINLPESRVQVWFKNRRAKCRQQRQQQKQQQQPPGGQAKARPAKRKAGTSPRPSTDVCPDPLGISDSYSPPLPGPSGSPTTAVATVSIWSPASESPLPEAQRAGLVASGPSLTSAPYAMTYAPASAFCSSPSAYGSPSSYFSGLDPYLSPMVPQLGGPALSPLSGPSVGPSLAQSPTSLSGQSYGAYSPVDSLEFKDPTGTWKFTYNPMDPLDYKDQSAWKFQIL
# Sequence of ETV5 (P41161 whole entry): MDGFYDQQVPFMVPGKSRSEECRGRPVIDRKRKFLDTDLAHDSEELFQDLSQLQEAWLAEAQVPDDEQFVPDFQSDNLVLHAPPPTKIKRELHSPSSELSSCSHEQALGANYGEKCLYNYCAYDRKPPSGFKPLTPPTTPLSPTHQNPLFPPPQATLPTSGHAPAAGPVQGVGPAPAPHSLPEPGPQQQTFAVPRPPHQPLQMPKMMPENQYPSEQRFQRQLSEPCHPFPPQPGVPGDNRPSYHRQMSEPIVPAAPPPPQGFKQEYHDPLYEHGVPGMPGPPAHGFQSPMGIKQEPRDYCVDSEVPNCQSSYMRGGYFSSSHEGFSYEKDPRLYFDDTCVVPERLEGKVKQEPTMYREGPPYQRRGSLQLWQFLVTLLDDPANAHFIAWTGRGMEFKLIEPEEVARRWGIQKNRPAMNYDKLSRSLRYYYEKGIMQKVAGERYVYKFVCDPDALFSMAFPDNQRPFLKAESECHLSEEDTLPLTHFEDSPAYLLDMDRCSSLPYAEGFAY
# Sequence of HSF1 (Q00613 whole entry): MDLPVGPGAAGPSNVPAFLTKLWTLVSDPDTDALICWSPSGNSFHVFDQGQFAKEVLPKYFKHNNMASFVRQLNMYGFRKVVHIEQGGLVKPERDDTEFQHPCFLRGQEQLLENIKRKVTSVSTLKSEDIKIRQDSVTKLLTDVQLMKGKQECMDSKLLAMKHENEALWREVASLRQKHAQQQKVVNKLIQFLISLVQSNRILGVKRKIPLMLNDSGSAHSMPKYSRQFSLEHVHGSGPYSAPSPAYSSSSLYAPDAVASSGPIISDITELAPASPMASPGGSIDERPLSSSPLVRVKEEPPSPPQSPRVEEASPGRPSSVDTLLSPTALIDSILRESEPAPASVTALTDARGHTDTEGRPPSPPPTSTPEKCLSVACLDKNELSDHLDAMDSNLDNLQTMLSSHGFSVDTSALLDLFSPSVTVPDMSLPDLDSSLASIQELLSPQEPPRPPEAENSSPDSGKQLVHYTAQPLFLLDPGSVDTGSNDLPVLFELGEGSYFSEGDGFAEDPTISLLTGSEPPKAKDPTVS
# Sequence of ELF1 (P32519 whole entry): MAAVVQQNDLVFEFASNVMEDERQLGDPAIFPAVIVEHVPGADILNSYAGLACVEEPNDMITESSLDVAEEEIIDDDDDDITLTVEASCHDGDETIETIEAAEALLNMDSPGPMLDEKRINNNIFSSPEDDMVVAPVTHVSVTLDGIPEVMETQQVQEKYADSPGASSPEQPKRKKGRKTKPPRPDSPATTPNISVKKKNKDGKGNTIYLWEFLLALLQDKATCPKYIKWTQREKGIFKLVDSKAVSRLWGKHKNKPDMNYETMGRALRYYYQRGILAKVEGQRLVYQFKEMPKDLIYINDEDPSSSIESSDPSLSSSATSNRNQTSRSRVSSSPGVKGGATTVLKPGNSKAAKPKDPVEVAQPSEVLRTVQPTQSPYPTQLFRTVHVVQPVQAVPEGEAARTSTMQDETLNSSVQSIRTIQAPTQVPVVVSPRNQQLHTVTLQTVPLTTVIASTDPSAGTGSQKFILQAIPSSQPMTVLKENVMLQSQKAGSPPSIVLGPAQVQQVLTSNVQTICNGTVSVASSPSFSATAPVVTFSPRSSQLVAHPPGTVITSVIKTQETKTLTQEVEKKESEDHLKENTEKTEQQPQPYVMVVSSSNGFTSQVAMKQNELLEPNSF
# Sequence of SPIB (Q01892 whole entry): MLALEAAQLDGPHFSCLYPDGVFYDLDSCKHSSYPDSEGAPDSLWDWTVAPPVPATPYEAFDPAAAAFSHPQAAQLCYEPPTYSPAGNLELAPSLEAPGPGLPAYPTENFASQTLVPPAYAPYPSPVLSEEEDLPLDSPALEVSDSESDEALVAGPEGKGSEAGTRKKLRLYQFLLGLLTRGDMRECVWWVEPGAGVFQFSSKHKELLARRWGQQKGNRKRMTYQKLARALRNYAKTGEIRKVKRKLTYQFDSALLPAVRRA
sequence,measurement,setting,value
AAACAT,binding signal,FLI1,"1.53 fold enrichment (6-mer frequency, TF over GST control)"
same,binding signal,ELK1,"1.4 fold enrichment (6-mer frequency, TF over GST control)"
same,binding signal,GABPA,"1.49 fold enrichment (6-mer frequency, TF over GST control)"
same,binding signal,ERG,"1.37 fold enrichment (6-mer frequency, TF over GST control)"
same,binding signal,ELF1,"1.5 fold enrichment (6-mer frequency, TF over GST control)"
same,binding signal,EHF,"1.43 fold enrichment (6-mer frequency, TF over GST control)"
same,binding signal,SPI1,"1.36 fold enrichment (6-mer frequency, TF over GST control)"
same,binding signal,SPIB,"1.48 fold enrichment (6-mer frequency, TF over GST control)"
same,binding signal,ELK3,"1.46 fold enrichment (6-mer frequency, TF over GST control)"
same,binding signal,FEV,"1.45 fold enrichment (6-mer frequency, TF over GST control)"
same,binding signal,ETV5,"1.57 fold enrichment (6-mer frequency, TF over GST control)"
same,binding signal,HSF1,"1.48 fold enrichment (6-mer frequency, TF over GST control)"
same,binding signal,SPIC,"1.53 fold enrichment (6-mer frequency, TF over GST control)"
same,binding signal,ELF4,"1.53 fold enrichment (6-mer frequency, TF over GST control)"
same,binding signal,ELK4,"1.49 fold enrichment (6-mer frequency, TF over GST control)"
same,binding signal,ETV2,"1.53 fold enrichment (6-mer frequency, TF over GST control)"
same,binding signal,ELF3,"1.53 fold enrichment (6-mer frequency, TF over GST control)"
same,binding signal,CRX,"1.32 fold enrichment (6-mer frequency, TF over GST control)"
same,binding signal,ETV1,"1.43 fold enrichment (6-mer frequency, TF over GST control)"
